This is part of a sample that, as a whole, favours compounds with a hit. Of some 83,000 tested, about 20% had one in any assay.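 Percent growth is the endpoint: 0 to 100 indicates growth inhibition (40 means 60% inhibition), 0 means no net growth, and negative values indicate cell death.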 Active and inactive are the calls of the source. How the source made its calls: active means growth percent below 10; inactive means the rest.
How the values were obtained:
Assay in all cases: NCI-60 one-dose screen, 48 h (100 = growth as untreated, 0 = no growth, -100 = all killed)
Conditions in all cases: 10 µM unless noted
EKVX NSCLC = test system: EKVX NSCLC
SN12C renal = test system: SN12C renal
UO-31 renal = test system: UO-31 renal
TK-10 renal = test system: TK-10 renal
ACHN renal = test system: ACHN renal
CAKI-1 renal = test system: CAKI-1 renal
A498 renal = test system: A498 renal
CCRF-CEM leukemia = test system: CCRF-CEM leukemia
MOLT-4 leukemia = test system: MOLT-4 leukemia
SR leukemia = test system: SR leukemia

Measured: growth

Clc1ccc(Oc2ccc(Nc3ncnc4onc(-c5ccccc5)c34)cc2)c(Cl)c1
inactive: EKVX NSCLC 103% | SN12C renal 94% | UO-31 renal 67% | TK-10 renal 105% | ACHN renal 105% | CAKI-1 renal 90.6% | A498 renal 103% | CCRF-CEM leukemia 98.1% | MOLT-4 leukemia 89.8% | SR leukemia 80.6%

COc1ccc(CCN2C(=O)/C(=C/c3ccc(C4Oc5ccccc5C5CC(c6cccc(OC)c6)=NN54)cc3)SC2=S)cc1 (stereo not given)
inactive: EKVX NSCLC 94.4% | SN12C renal 101% | UO-31 renal 82% | TK-10 renal 103% | ACHN renal 98.3% | CAKI-1 renal 95.7% | A498 renal 106% | CCRF-CEM leukemia 98.8% | MOLT-4 leukemia 104% | SR leukemia 115%

CCOC(=O)C1=C(C)c2ccc(OC)c(OC)c2C1
inactive: EKVX NSCLC 98.8% | SN12C renal 108% | UO-31 renal 95.5% | TK-10 renal 87.2% | ACHN renal 103% | CAKI-1 renal 100% | A498 renal 96.3% | CCRF-CEM leukemia 93% | MOLT-4 leukemia 87.7% | SR leukemia 73.4%

COc1cccc2c1C=C1CCCCC3=Cc4c(OC)cccc4OC13O2
inactive: EKVX NSCLC 60.5% | SN12C renal 49.5% | UO-31 renal 44.5% | TK-10 renal 74.7% | ACHN renal 38.7% | CAKI-1 renal 47.8% | A498 renal 35.9% | CCRF-CEM leukemia 27.9% | MOLT-4 leukemia 29.1% | SR leukemia 28.6%

Cc1cc(OC(=O)c2ccc([N+](=O)[O-])cc2)nc2[nH]c(=O)sc12
inactive: EKVX NSCLC 92.1% | SN12C renal 101% | UO-31 renal 82.1% | TK-10 renal 103% | ACHN renal 103% | CAKI-1 renal 91.5% | A498 renal 104% | CCRF-CEM leukemia 106% | MOLT-4 leukemia 101% | SR leukemia 108%

CN(CCc1ccccc1)C(=S)N(C(=O)c1ccc([N+](=O)[O-])cc1)c1ccc(Cl)cc1
inactive: EKVX NSCLC 95.1% | SN12C renal 89% | UO-31 renal 76.8% | TK-10 renal 76% | ACHN renal 106% | CAKI-1 renal 85.5% | A498 renal 93.4% | CCRF-CEM leukemia 39.6% | MOLT-4 leukemia 43.1% | SR leukemia 25%

NCCOc1ncccc1/C=C1\c2ccccc2-c2ccc(F)cc21
active: SN12C renal 2.42% | UO-31 renal -17.5% | ACHN renal -20.8% | CCRF-CEM leukemia 6.8% | MOLT-4 leukemia 2.25% | SR leukemia 9%
inactive: EKVX NSCLC 51.9% | TK-10 renal 22.4% | CAKI-1 renal 12.8% | A498 renal 18.9%

COc1ccc(C2=Nn3c(NN)nnc3SC2)cc1
inactive: EKVX NSCLC 118% | SN12C renal 101% | UO-31 renal 84.5% | TK-10 renal 97.5% | ACHN renal 103% | CAKI-1 renal 89.7% | A498 renal 84.6% | CCRF-CEM leukemia 95.1% | MOLT-4 leukemia 83% | SR leukemia 75.8%

Cn1c(/C=C(\C#N)c2ccccc2)nc2c(N3CCOCC3)nc(Cl)nc21
active: EKVX NSCLC -72.4% | SN12C renal -58.6% | UO-31 renal -100% | TK-10 renal -63.6% | ACHN renal -96.2% | CAKI-1 renal -96.9% | A498 renal 2.31% | CCRF-CEM leukemia 2.94% | MOLT-4 leukemia -12.4%
inactive: SR leukemia 10.7%

O=C1/C(=C\c2ccc[nH]2)c2ccccc2N1c1ccccc1
inactive: EKVX NSCLC 47.7% | SN12C renal 89.1% | UO-31 renal 93.2% | TK-10 renal 102% | ACHN renal 92.2% | CAKI-1 renal 92% | A498 renal 101% | CCRF-CEM leukemia 99.2% | MOLT-4 leukemia 102% | SR leukemia 139%

COC(=O)/C(CCC=C(C)C)=C1\[C@@H](OC(C)=O)C[C@@]2(C)[C@H]1C[C@@H](O)[C@H]1[C@@]3(C)CC[C@H](NCCO)[C@@H](C)[C@@H]3CC[C@@]12C
inactive: EKVX NSCLC 99.6% | SN12C renal 105% | UO-31 renal 78.9% | TK-10 renal 115% | ACHN renal 97.3% | CAKI-1 renal 91% | A498 renal 101% | CCRF-CEM leukemia 101% | MOLT-4 leukemia 96.7% | SR leukemia 98.3%

CN1CCN(Cc2ccc(NC(=O)c3[nH]ncc3Nc3cc(OC4CCCC4)ncn3)cc2)CC1
inactive: EKVX NSCLC 60.1% | SN12C renal 24.9% | UO-31 renal 25.8% | TK-10 renal 88.3% | CAKI-1 renal 19.2% | A498 renal 49.6%
active: ACHN renal 8.8% | CCRF-CEM leukemia 5.67% | MOLT-4 leukemia 5.56% | SR leukemia 4.42%

O=C(Nc1ccc(N2CCNCC2)cn1)c1[nH]ncc1Nc1ncnc2sccc12
active: CCRF-CEM leukemia 5.54% | MOLT-4 leukemia 2.22% | SR leukemia -5.97%
inactive: EKVX NSCLC 65.8% | SN12C renal 66.9% | UO-31 renal 76.1% | TK-10 renal 87.1% | ACHN renal 60.2% | CAKI-1 renal 54.1% | A498 renal 80.7%

Cc1ccc(N=NC2C(=O)N(c3ccc(Cl)cc3)N(c3ccc(Cl)cc3)C2=O)cc1
inactive: EKVX NSCLC 94.1% | SN12C renal 96.4% | UO-31 renal 73.1% | TK-10 renal 132% | ACHN renal 95% | CAKI-1 renal 92.4% | A498 renal 88.6% | CCRF-CEM leukemia 96.3% | MOLT-4 leukemia 100% | SR leukemia 120%

Cc1nc(Nc2ccccn2)sc1C(=O)/C=C/c1ccc(Cl)cc1
active: A498 renal 6.49%
inactive: EKVX NSCLC 27.8% | SN12C renal 32% | UO-31 renal 28.6% | TK-10 renal 61.5% | ACHN renal 23.2% | CAKI-1 renal 27.9% | CCRF-CEM leukemia 17.1% | MOLT-4 leukemia 17.2% | SR leukemia 15.6%

O=c1c(-c2nc3ccccc3[nH]2)cc2ccccc2n1Cc1cn(Cc2ccccc2Cl)nn1
active: UO-31 renal -65.7%
inactive: EKVX NSCLC 74.8% | SN12C renal 12% | TK-10 renal 31% | ACHN renal 12.2% | CAKI-1 renal 77.4% | A498 renal 67% | CCRF-CEM leukemia 65.2% | MOLT-4 leukemia 32.5% | SR leukemia 11.5%

O=C(Nc1ccc(N2CCNCC2)cc1)c1[nH]ncc1Nc1cc(C2CC2)ncn1
inactive: EKVX NSCLC 69.8% | SN12C renal 44.7% | UO-31 renal 34.1% | TK-10 renal 56.3% | ACHN renal 21.4% | CAKI-1 renal 27.5% | A498 renal 51.1% | CCRF-CEM leukemia 30% | MOLT-4 leukemia 15.1%
active: SR leukemia 5.95%

O=S(=O)(Nc1ncccn1)c1ccc(NC2Nc3nc4ccccc4nc3S2)cc1 (stereo not given)
inactive: EKVX NSCLC 90.7% | SN12C renal 97.7% | UO-31 renal 78.5% | TK-10 renal 109% | ACHN renal 98.5% | CAKI-1 renal 94% | A498 renal 99.3% | CCRF-CEM leukemia 104% | MOLT-4 leukemia 99.7% | SR leukemia 102%

CCN1C(=O)N(CC)C2Nn3c(s/c(=C4\C(=O)N(C(C)C)c5ccccc54)c3=O)=NC21 (stereo not given)
inactive: EKVX NSCLC 29.9% | SN12C renal 47.7% | UO-31 renal 55.8% | TK-10 renal 86.6% | ACHN renal 43.1% | CAKI-1 renal 45.9% | A498 renal 37.4% | CCRF-CEM leukemia 19.3% | MOLT-4 leukemia 19.6% | SR leukemia 21.2%

OC(c1ccccc1)c1nnc(SCc2ccccc2)n1Cc1ccccc1 (stereo not given)
inactive: EKVX NSCLC 102% | SN12C renal 89.7% | UO-31 renal 67.7% | TK-10 renal 103% | ACHN renal 86.9% | CAKI-1 renal 97% | A498 renal 90.1% | CCRF-CEM leukemia 75.4% | MOLT-4 leukemia 99.9% | SR leukemia 42.5%

O=C1Nc2ccccc2/C1=C/c1cccs1
inactive: EKVX NSCLC 73.2% | SN12C renal 89.9% | UO-31 renal 62.2% | TK-10 renal 134% | ACHN renal 86.7% | CAKI-1 renal 90.4% | A498 renal 106% | CCRF-CEM leukemia 97.2% | MOLT-4 leukemia 102% | SR leukemia 121%

COc1cc(/C=C/C(=O)c2ccc(Cl)cc2)cc(CN2CCCCC2)c1O
inactive: EKVX NSCLC 89.5% | SN12C renal 93.1% | UO-31 renal 58.5% | TK-10 renal 115% | ACHN renal 87.1% | CAKI-1 renal 85.2% | A498 renal 82.6% | CCRF-CEM leukemia 58.8% | MOLT-4 leukemia 64.3% | SR leukemia 34%

COc1ccc(Br)c(/C=C2\SC(=Nc3ccc(O)cc3)NC2=O)c1
inactive: EKVX NSCLC 88.7% | SN12C renal 89.7% | UO-31 renal 49.8% | TK-10 renal 96.4% | ACHN renal 89.7% | CAKI-1 renal 75.8% | A498 renal 97.6% | CCRF-CEM leukemia 75% | MOLT-4 leukemia 85.2% | SR leukemia 110%

CCOC(=O)c1sc(-c2ccc(OS(=O)(=O)c3cccs3)c(C=O)c2)nc1C
inactive: EKVX NSCLC 33.6% | TK-10 renal 12.2% | A498 renal 31.4%
active: SN12C renal 1.55% | UO-31 renal -4.34% | ACHN renal 0.377% | CAKI-1 renal 2.41% | CCRF-CEM leukemia 7.57% | MOLT-4 leukemia -7.85% | SR leukemia 3.44%

COc1ccc(/C=C2/SC(=O)N(CC(=O)N3CCN(c4cc5c(cc4F)c(=O)c(C(=O)O)cn5C4CC4)CC3)C2=O)cc1
inactive: EKVX NSCLC 114% | SN12C renal 96.5% | UO-31 renal 81.8% | TK-10 renal 117% | ACHN renal 102% | CAKI-1 renal 92.4% | A498 renal 113% | CCRF-CEM leukemia 107% | MOLT-4 leukemia 108% | SR leukemia 94.4%

COc1ccc(C2C3=C(COC3=O)N(CCO)c3cc4c(cc32)OCCO4)cc1 (stereo not given)
inactive: EKVX NSCLC 121% | SN12C renal 95.4% | UO-31 renal 101% | TK-10 renal 91.6% | ACHN renal 96.5% | CAKI-1 renal 80.8% | A498 renal 93.7% | CCRF-CEM leukemia 89.3% | MOLT-4 leukemia 81.9% | SR leukemia 31.6%

Cc1cccc(NC(=O)c2sc3nc4c(cc3c2N)CCCC4)c1C
inactive: EKVX NSCLC 45.4% | SN12C renal 38.9% | UO-31 renal 50.6% | TK-10 renal 65.4% | ACHN renal 41.3% | CAKI-1 renal 34.8% | MOLT-4 leukemia 19.3% | SR leukemia 34.7%
active: A498 renal 4.01% | CCRF-CEM leukemia 7.79%

From PubChem BioAssay (NCI)
